What all share (experiment): DAPPL (digital affinity profiling via proximity ligation, sequencing); 10 mM Tris-HCl pH 7.5, 50 mM NaCl, 1 mM DTT, 4% glycerol, room temperature, 30 min; GST-TFs on glutathione beads, 16-mer random dsDNA library, 0.1% formaldehyde crosslink after washing; high values mean tight binding
The target of assay [1] is T1, FLI1 (Homo sapiens, UniProt Q01543 1-452).
T1 sequence: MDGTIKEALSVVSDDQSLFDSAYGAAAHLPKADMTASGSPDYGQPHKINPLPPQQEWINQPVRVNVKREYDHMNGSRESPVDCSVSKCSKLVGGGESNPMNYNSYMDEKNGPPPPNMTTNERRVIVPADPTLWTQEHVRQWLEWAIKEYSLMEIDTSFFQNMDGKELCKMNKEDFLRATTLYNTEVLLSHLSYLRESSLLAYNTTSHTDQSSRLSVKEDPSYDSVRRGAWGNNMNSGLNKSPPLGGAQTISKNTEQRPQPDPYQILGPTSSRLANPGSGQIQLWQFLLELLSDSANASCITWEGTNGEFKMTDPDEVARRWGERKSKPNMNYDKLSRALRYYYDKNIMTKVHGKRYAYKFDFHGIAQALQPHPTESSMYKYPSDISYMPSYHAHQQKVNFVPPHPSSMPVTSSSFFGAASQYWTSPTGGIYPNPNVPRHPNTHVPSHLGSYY
The note with it: protein: recombinant; tags: N-terminal GST; dsDNA, one strand shown. In a few lines:
(§1)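 In yeast, human transcription factors were expressed with a GST fusion, then pulled down on glutathione beads and given DNA barcodes. Pooled with a tag-only sample, they were exposed to 200 nmole of a 16-mer random double-stranded DNA library (Tris/NaCl/DTT/glycerol buffer, room temperature, 30 min), washed, crosslinked with 0.1% formaldehyde, proximity-ligated using BsaI/T4 ligase for 1 h at 37 °C, PCR-amplified and read on an Illumina NextSeq500. Each hexamer's frequency of reads for a factor, divided by the matching frequency for the tag-only sample, gives the binding signal.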

Assay [2] deals with T2, ELK1 (Homo sapiens, UniProt P19419 1-428).
T2 sequence: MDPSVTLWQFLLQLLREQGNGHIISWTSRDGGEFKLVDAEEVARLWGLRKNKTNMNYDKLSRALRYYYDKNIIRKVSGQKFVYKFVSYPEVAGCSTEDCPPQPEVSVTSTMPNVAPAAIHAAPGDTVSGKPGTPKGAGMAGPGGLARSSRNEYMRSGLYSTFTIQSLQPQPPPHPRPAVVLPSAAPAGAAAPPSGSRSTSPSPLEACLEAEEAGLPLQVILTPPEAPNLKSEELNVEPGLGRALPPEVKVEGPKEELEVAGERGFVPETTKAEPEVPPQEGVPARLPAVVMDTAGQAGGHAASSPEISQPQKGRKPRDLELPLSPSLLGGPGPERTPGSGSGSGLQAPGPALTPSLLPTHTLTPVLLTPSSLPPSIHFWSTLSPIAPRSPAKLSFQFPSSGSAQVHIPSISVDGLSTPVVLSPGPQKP
The settings on record: protein: recombinant; tags: N-terminal GST; dsDNA, one strand shown. In outline:
as §1

Assay [3] concerns the target T3, GABPA (Homo sapiens, UniProt Q06546 1-454).
T3 sequence: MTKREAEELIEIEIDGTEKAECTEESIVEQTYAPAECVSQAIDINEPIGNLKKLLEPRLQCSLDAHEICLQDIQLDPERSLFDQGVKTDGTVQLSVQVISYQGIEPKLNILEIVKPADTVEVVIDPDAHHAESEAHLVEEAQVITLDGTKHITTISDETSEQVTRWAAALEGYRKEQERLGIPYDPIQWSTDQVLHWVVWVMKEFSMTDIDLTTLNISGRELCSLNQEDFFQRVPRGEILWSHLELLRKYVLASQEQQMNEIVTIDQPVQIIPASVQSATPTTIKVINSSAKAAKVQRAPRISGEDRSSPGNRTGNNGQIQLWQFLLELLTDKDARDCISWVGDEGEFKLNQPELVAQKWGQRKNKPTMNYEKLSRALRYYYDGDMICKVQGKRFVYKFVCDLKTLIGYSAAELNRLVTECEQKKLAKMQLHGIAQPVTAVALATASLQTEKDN
The settings on record: protein: recombinant; tags: N-terminal GST; dsDNA, one strand shown. In a few lines:
as §1

Assay [4] concerns the target T4, ERG (Homo sapiens, UniProt P11308 1-479).
T4 sequence: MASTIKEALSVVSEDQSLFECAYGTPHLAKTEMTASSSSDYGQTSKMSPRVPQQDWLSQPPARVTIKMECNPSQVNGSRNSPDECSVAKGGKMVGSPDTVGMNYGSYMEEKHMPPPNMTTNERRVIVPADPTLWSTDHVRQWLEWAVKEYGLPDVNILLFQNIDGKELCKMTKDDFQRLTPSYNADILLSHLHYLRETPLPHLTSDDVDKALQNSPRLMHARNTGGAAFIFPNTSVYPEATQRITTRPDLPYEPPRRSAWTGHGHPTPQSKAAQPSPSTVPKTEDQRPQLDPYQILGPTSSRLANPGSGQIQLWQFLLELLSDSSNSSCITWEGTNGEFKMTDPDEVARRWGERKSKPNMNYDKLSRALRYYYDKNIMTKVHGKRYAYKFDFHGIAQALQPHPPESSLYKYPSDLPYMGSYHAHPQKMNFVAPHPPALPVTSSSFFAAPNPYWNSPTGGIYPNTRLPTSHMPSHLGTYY
The settings on record: protein: recombinant; tags: N-terminal GST; dsDNA, one strand shown. In a few lines:
as §1

Assay [5] has as its target ELF1 (Homo sapiens, UniProt P32519 1-619). The note with it: protein: recombinant; tags: N-terminal GST; dsDNA, one strand shown. In outline:
as §1

Assay [6] deals with T5, EHF (Homo sapiens, UniProt Q9NZC4 1-300).
T5 sequence: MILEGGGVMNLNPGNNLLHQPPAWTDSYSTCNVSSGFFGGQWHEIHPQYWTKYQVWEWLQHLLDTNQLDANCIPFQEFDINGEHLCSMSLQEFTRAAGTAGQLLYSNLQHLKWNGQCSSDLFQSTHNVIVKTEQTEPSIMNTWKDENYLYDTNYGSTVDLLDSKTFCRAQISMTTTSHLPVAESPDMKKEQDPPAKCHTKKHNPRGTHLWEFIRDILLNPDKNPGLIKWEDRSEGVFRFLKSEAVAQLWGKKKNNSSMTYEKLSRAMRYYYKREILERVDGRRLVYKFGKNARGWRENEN
The settings on record: protein: recombinant; tags: N-terminal GST; dsDNA, one strand shown. In outline: as §1

Assay [7] addresses SPI1 (Homo sapiens, UniProt P17947 1-270). The settings on record: protein: recombinant; tags: N-terminal GST; dsDNA, one strand shown. In a few lines: as §1
Assay [8] addresses SPIB (Homo sapiens, UniProt Q01892 1-262). The note with it: protein: recombinant; tags: N-terminal GST; dsDNA, one strand shown. In a few lines: as §1
Assay [9] has as its target T6, ELK3 (Homo sapiens, UniProt P41970 1-407).
T6 sequence: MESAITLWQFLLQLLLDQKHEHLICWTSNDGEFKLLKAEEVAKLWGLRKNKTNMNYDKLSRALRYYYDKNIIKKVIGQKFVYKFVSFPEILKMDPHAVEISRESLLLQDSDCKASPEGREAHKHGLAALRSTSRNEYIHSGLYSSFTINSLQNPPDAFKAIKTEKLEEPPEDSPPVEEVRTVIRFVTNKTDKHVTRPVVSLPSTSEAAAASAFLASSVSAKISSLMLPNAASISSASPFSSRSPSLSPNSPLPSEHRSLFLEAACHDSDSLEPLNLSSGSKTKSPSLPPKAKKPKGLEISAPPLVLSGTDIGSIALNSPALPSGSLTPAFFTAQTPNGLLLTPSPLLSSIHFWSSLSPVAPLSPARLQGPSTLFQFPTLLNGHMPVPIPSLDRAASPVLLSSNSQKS
The settings on record: protein: recombinant; tags: N-terminal GST; dsDNA, one strand shown. In a few lines:
as §1

Assay [10] addresses T7, FEV (Homo sapiens, UniProt Q99581 1-238).
T7 sequence: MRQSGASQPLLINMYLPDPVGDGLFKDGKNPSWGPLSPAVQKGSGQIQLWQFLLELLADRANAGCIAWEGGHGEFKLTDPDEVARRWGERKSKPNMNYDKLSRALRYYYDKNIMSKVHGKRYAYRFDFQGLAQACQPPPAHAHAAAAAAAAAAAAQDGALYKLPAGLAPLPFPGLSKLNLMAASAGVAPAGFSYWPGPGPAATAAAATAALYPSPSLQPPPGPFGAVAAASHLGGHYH
The note with it: protein: recombinant; tags: N-terminal GST; dsDNA, one strand shown. In a few lines: as §1

Assay [11] concerns the target ETV5 (Homo sapiens, UniProt P41161 1-510). The note with it: protein: recombinant; tags: N-terminal GST; dsDNA, one strand shown. In a few lines: as §1
In assay [12] the target is HSF1 (Homo sapiens, UniProt Q00613 1-529). The note with it: protein: recombinant; tags: N-terminal GST; chain copies: 3; dsDNA, one strand shown. In outline: as §1
HSF1, sequence (Q00613 whole entry): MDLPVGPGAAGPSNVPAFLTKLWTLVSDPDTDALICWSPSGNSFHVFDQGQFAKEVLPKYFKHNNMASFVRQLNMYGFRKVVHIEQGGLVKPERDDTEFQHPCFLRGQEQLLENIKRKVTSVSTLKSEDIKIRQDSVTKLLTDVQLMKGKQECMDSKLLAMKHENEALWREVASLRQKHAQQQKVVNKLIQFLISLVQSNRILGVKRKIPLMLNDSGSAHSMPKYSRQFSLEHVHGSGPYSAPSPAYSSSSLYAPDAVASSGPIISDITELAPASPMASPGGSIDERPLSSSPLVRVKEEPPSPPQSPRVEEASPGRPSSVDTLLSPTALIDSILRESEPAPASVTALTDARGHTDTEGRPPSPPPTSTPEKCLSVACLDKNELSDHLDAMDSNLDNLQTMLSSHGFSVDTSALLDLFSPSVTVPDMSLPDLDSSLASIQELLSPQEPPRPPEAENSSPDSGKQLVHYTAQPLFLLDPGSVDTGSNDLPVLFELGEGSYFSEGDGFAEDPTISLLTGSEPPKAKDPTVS
The target in assay [13] is T8, SPIC (Homo sapiens, UniProt Q8N5J4 1-248).
T8 sequence: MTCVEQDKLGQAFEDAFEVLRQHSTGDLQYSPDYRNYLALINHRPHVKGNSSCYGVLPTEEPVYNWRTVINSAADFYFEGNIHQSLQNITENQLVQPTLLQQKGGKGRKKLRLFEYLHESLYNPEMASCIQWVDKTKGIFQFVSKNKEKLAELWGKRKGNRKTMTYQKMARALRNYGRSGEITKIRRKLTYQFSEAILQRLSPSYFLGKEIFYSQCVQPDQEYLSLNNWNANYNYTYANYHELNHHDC
The note with it: protein: recombinant; tags: N-terminal GST; dsDNA, one strand shown. In outline:
as §1

For assay [14], the target named is ELF4 (Homo sapiens, UniProt Q99607 1-663). The note with it: protein: recombinant; tags: N-terminal GST; dsDNA, one strand shown. In outline: as §1
ELF4, sequence (Q99607 whole entry): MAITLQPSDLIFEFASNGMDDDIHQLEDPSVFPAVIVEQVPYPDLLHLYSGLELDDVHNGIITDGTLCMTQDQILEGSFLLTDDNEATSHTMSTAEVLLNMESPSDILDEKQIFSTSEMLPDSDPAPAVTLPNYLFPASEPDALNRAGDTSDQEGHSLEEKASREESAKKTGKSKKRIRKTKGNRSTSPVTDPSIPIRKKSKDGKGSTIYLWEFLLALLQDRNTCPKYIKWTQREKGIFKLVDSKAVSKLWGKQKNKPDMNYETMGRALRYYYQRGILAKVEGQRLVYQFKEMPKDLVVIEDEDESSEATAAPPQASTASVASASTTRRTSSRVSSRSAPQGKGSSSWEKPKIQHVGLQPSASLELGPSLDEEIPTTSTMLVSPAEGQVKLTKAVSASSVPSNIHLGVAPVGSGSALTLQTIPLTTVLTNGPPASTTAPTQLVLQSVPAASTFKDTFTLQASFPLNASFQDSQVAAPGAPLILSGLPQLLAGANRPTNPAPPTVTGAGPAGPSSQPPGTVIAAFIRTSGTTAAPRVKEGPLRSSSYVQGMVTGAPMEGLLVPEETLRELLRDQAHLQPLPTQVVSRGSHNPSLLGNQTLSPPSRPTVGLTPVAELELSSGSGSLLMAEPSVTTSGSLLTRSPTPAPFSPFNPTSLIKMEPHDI
For assay [15], the target named is T9, ELK4 (Homo sapiens, UniProt P28324-2 1-405).
T9 sequence: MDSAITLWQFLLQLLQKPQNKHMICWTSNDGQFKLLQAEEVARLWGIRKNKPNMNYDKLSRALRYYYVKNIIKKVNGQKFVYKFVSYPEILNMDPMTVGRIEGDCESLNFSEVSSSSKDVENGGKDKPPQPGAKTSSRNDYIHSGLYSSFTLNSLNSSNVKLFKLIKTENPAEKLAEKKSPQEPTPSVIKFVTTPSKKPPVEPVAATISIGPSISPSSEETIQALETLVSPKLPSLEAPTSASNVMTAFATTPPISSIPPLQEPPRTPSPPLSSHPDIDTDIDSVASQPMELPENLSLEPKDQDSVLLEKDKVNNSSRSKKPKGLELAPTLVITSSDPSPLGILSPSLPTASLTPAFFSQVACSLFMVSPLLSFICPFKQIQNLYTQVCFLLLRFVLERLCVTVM
The settings on record: protein: recombinant; tags: N-terminal GST; dsDNA, one strand shown. In outline:
as §1

The target in assay [16] is T10, ETV2 (Homo sapiens, UniProt O00321 1-342).
T10 sequence: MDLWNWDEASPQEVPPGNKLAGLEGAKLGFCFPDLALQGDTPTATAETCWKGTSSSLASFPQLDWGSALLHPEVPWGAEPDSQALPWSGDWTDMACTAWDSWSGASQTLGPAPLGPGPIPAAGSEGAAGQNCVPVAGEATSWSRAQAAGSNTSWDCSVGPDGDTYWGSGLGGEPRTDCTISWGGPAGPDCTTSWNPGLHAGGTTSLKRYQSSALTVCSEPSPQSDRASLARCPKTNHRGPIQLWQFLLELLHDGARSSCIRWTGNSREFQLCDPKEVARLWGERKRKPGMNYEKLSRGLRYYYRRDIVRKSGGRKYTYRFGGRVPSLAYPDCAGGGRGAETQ
The note with it: protein: recombinant; tags: N-terminal GST; dsDNA, one strand shown. In outline: as §1

In assay [17] the target is T11, ELF3 (Homo sapiens, UniProt P78545 1-371).
T11 sequence: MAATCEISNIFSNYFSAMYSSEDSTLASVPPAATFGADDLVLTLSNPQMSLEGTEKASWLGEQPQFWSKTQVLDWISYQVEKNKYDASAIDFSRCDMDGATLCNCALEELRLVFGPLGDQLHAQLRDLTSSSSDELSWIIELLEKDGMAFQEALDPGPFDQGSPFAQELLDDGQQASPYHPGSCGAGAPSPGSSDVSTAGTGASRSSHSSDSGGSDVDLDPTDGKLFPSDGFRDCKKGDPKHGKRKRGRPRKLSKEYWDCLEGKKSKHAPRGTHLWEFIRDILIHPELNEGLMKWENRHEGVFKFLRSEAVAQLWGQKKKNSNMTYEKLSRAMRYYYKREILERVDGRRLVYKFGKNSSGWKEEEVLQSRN
The settings on record: protein: recombinant; tags: N-terminal GST; dsDNA, one strand shown. In a few lines:
as §1

The target of assay [18] is CRX (Homo sapiens, UniProt O43186 1-299). The note with it: protein: recombinant; tags: N-terminal GST; dsDNA, one strand shown. In a few lines:
as §1

Assay [19] deals with ETV1 (Homo sapiens, UniProt P50549 1-477). The note with it: protein: recombinant; tags: N-terminal GST; dsDNA, one strand shown. In a few lines:
as §1

ELF1, sequence (P32519 whole entry): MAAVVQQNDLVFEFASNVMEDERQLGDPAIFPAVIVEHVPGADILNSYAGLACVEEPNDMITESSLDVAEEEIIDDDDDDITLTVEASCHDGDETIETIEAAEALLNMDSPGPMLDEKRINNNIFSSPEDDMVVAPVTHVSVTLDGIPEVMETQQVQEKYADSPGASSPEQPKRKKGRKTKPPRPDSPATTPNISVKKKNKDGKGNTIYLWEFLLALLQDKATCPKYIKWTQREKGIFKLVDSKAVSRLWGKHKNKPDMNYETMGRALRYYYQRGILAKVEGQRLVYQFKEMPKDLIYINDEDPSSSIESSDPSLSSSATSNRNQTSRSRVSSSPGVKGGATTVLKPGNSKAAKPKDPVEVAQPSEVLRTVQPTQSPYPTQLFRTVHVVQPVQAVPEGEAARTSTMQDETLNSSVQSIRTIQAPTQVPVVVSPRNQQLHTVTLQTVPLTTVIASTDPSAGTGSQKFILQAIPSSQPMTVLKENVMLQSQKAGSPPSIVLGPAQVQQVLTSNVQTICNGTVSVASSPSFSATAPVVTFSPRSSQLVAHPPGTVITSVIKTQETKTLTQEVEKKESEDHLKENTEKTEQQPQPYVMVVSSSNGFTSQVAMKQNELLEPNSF
CRX, sequence (O43186 whole entry): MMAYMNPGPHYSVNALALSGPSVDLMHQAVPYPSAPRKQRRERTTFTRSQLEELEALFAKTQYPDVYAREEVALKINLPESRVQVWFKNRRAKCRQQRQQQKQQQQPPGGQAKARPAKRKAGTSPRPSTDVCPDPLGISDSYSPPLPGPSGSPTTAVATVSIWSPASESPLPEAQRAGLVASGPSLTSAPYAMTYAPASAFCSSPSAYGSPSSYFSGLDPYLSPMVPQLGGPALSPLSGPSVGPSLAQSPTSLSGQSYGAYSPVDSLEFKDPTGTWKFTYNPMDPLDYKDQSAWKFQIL
SPIB, sequence (Q01892 whole entry): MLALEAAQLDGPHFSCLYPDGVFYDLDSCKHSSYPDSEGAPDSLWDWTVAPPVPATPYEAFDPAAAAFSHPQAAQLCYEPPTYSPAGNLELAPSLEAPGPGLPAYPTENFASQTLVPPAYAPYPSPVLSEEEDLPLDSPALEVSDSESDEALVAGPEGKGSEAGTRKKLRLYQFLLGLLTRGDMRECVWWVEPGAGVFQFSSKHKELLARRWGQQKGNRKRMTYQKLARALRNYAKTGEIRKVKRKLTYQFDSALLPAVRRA
ETV5, sequence (P41161 whole entry): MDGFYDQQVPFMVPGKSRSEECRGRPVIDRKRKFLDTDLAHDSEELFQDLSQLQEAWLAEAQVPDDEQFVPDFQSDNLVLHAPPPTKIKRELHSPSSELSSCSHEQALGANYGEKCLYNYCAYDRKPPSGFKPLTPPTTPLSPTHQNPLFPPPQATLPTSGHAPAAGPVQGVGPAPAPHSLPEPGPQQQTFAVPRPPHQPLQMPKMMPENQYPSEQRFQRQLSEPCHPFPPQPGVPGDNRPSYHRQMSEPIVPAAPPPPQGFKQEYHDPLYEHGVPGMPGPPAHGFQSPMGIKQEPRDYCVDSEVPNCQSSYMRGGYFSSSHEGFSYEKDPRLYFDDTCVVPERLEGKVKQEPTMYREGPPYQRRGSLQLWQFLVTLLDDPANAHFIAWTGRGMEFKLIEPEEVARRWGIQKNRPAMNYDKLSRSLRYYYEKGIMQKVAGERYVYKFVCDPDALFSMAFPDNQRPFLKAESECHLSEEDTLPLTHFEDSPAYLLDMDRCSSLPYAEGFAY
ETV1, sequence (P50549 whole entry): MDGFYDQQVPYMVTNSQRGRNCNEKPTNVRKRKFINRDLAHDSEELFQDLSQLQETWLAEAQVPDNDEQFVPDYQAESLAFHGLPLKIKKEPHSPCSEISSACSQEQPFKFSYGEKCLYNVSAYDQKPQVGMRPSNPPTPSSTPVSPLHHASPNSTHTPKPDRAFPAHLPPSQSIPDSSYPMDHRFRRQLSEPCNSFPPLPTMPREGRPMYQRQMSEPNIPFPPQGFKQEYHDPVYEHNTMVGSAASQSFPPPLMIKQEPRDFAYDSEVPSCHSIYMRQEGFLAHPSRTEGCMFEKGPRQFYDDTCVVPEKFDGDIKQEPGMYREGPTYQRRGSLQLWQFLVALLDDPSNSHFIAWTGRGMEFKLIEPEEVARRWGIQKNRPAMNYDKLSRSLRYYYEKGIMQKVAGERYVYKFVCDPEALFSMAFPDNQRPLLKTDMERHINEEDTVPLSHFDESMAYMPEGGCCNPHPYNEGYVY

Regarding TCTTTT, the binding signal in [1] is 1.46 fold enrichment (6-mer frequency, TF over GST control); in assay [2], 1.38 fold enrichment (6-mer frequency, TF over GST control); in assay [3], 1.45 fold enrichment (6-mer frequency, TF over GST control); in assay [4], 1.36 fold enrichment (6-mer frequency, TF over GST control); in assay [5], 1.47 fold enrichment (6-mer frequency, TF over GST control); in assay [6], 1.53 fold enrichment (6-mer frequency, TF over GST control). Moreover, the binding signal was 2.09 fold enrichment (6-mer frequency, TF over GST control) in assay [7]; 1.61 fold enrichment (6-mer frequency, TF over GST control) in assay [8]; 1.51 fold enrichment (6-mer frequency, TF over GST control) in assay [9]; 1.44 fold enrichment (6-mer frequency, TF over GST control) in assay [10]; 1.4 fold enrichment (6-mer frequency, TF over GST control) in assay [11]; 1.66 fold enrichment (6-mer frequency, TF over GST control) in [12]. The binding signal was 1.55 fold enrichment (6-mer frequency, TF over GST control) in assay [13]; 1.54 fold enrichment (6-mer frequency, TF over GST control) in assay [14]; 1.22 fold enrichment (6-mer frequency, TF over GST control) in assay [15]; 1.42 fold enrichment (6-mer frequency, TF over GST control) in [16]; 1.41 fold enrichment (6-mer frequency, TF over GST control) in assay [17]; 1.59 fold enrichment (6-mer frequency, TF over GST control) in [18]. In addition, the binding signal in assay [19] is 1.47 fold enrichment (6-mer frequency, TF over GST control).
